ALDH1A1 block – blocks purified human ALDH1A1 activity | Purified ALDH1A1, NADH fluorescence, propionaldehyde substrate | Potency, µM (series often up to 75.3 µM), without a hit: at the top dose activity, negative = inhibition, usual class: inhibitors | actives 7.3% (n = 220,000); active means well fitted inhibition curve with a large enough effect, not every such curve was filed as active; inconclusive means small, poorly fitted or top-dose-only effect, or another doubt; inactive means no such curve, though single readings can be large or run the other way;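 further: plate controls were no enzyme wells and a reference inhibitor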
Tau fibril ThT – blocks human tau fibril formation measured by thioflavin T; P10636; recombinant tau K18 P301L, heparin-induced fibrillization, ThT fluorescence; Potency, µM (titrated, usually from 57.4 µM), without a hit: top-dose activity, negative = inhibition, hits mostly inhibitors; actives 2.1% (n = 270,000); further: nearly all actives have a fitted effect of over 55% in size
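ThT emission at 510 nm, taken 1 hr after adding 30 uM dye, quantifies aggregates formed when 20 uM heparin acts on human tau K18 P301L for 6 hr at 37 C.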
Tau fluor cs – counter-screen for tau fibril formation inhibitors; actives 0.93% (n = 280,000); tau K18 P301L (four-repeat tau fragment) Alexa594 fluorescence, heparin fibrillization; Potency, µM (titrated, usually from 57.7 µM), without a hit: at the highest dose activity change, negative = decrease; AID 1463; further: nearly all actives have a fitted effect of over 55% in size
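Human K18 P301L tau (15 uM unlabeled plus 0.24 uM Alexa 594-labeled, final) in 100 mM sodium acetate pH 7 was mixed with compound and 20 uM heparin and incubated 6 hr at 37 C.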
Tau fibril FP – inhibitors of human tau fibril formation; K18 P301L tau heparin fibrillization, Alexa594 FP, 6 h; Potency, µM (doses to about 57.7 µM), inactives show at the highest dose activity, negative = inhibition, usual class: inhibitors; actives 0.39% (n = 280,000); AID 1468; further: nearly all actives have a fitted effect of over 55% in size
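Recombinant K18 P301L […], labeled with Alexa 594 at 0.24 uM over 15 uM unlabeled; heparin inducer 20 uM final; 37 C, 6 hr; FP endpoint.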
JMJD2E inh – JMJD2E (human) inhibition | JMJD2E catalytic domain, FDH-coupled NADH fluorescence (FDH is formaldehyde dehydrogenase) | Potency, µM (titrated, usually from 57.1 µM), inactives show top-dose activity change, negative = inhibition, hits mostly inhibitors | AID 2147 | actives 1.6% (n = 230,000); active means well fitted inhibition curve with a large enough effect, not every such curve was filed as active; inconclusive means small, poorly fitted or top-dose-only effect, or another doubt; inactive means no such curve, though single readings can be large or run the other way;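 further: 0% = wells with enzyme and -100% = buffer wells without enzyme; nearly all actives have a fitted effect of over 50% in size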
Target sequence (B2RXH2 1-337 limits assumed): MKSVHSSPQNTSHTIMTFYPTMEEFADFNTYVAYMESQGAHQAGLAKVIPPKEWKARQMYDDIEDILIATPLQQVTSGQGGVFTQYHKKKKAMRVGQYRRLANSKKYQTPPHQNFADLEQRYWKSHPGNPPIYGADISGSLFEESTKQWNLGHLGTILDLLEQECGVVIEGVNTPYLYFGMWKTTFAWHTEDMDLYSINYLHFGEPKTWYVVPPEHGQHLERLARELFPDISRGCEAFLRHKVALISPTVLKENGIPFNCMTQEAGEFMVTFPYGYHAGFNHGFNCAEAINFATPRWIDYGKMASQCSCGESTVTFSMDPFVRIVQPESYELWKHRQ
HPGD block – HPGD (human) dehydrogenase inhibition; P15428; purified HPGD, NADH fluorescence kinetic, PGE2 substrate; Potency, µM, without a hit: at the highest dose activity change, negative = inhibition, usual class: inhibitors; actives 4.3% (n = 150,000); AID 894; active means well fitted inhibition curve with a large enough effect, not every such curve was filed as active; inconclusive means small, poorly fitted or top-dose-only effect, or another doubt; inactive means no such curve, though single readings can be large or run the other way
Target sequence (P15428 whole entry, looked up): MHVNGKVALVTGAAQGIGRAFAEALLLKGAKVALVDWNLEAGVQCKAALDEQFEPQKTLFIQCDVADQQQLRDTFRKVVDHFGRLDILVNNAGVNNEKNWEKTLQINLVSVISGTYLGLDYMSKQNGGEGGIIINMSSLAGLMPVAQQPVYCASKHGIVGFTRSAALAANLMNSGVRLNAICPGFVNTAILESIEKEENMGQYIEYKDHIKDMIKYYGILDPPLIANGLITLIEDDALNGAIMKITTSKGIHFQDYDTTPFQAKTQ
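20 nM HPGD preincubated 15 min at room temperature with compound in 50 mM Tris-HCl pH 8, 0.01% Tween 20. Started with 1 mM NAD+ and 30 uM prostaglandin E2; NADH fluorescence (360/450 nm) read 5 times over 30-s intervals, last minus first.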
Numbers without * were called inactive; u = inconclusive; x = no result shown; [ ] = another dose, or the depositor's remark. Hits are enriched below; roughly 9.9% of the tested compounds scored in any of these assays. Unless noted, the call rests on the fitted dose curve; in most records, active means well fitted curve in the direction sought with a large enough effect; inconclusive means small, poorly fitted or top-dose-only effect, or another doubt; inactive means no such curve, though single readings can be large; an effect the other way counts as inactive or inconclusive. Unless noted, on the % scale 0 is the no-effect control and ±100 the full control effect; potency means the concentration at half of the fitted maximal effect.

SMILES | ALDH1A1 block | Tau fibril ThT | Tau fluor cs | Tau fibril FP | JMJD2E inh | HPGD block
CC(C)Cc1cc(C(=O)Nc2cc(Cl)ccc2Cl)no1 | -5% | -9% | -2% | -4% | -6% | 14µM*
COc1ccccc1CC(=O)N1CCCC(CCC(=O)NCc2ccccc2F)C1 (stereo not given) | x | -4% | -10% | -17% | 4% | x
COc1cc(NC(=O)Cn2c(=O)ccc3cc(S(=O)(=O)N4CCCC4)ccc32)cc(OC)c1 | x | -7% | u | u | x | x
CCOC(=O)c1ccc(N2CCN(c3cc(C)ccc3C)CC2)c(NC(=O)Nc2ccc(Cl)cc2)c1 | x | 3% | -25% | -10% | x | x
CCCOc1ccc(N)cc1N | 5.6µM* | 3.2µM* | 11µM*[quencher] | 7.1µM* | u | -14%
CCN(CC)C(=O)c1ccc(C(=O)c2ccccc2)cc1 | u | -8% | -4% | 7% | 4% | 1µM*
Cc1ccc(O)c(C(=O)c2cc(C#N)c(=O)n(-c3c(C)n(C)n(-c4ccccc4)c3=O)c2)c1 | 9% | -5% | -3% | 0% | -3% | 0%
COc1ccccc1OCC(=O)NNC(=S)NC(=O)c1ccco1 | 28µM* | -7% | -10% | -5% | u | -18%
COc1ccc(C(=O)/C=C/c2ccc(C)cc2)c(OC(=O)c2ccc([N+](=O)[O-])cc2)c1 | u | 3.5µM* | u | 9% | 3% | -22%
O=C(/C=C/c1ccccc1)NCCSCc1ccc(Cl)cc1 | 0% | -6% | -14% | -11% | -7% | -11%
O=C(NCCc1ccc(Cl)cc1)C(=O)NCC(c1ccco1)S(=O)(=O)c1ccccc1 (stereo not given) | x | 0% | 6% | -6% | x | x
COc1ccc(-n2nc(C(=O)Nc3nc4ccc(OC)cc4s3)c3ccccc3c2=O)c(OC)c1 | 20µM* | -3% | 0% | -4% | 8% | -6%
Cc1cc(C)c(O)c(-c2cc(C(=O)Nc3ccc(S(=O)(=O)N4CCOCC4)cc3)[nH]n2)c1 | -16% | 1% | 14µM*[quencher] | u | -6% | -7%
CCN1CCN(C(=S)c2ccc([N+](=O)[O-])cc2)CC1 | u | -1% | 3% | -6% | -2% | 25µM*
CCOc1cc(N2CCOCC2)c(OCC)cc1NC(=O)c1ccccc1C | -10% | -1% | -6% | 8% | 4% | x
COc1ccc(N2CC(C)Cn3c2nc2c3c(=O)n(Cc3ccccc3)c(=O)n2C)c(OC)c1 (stereo not given) | 32µM* | u | -16% | 13% | u | x
Cc1ccc(Cn2c(SCc3cccnc3)nc3c2c(=O)n(C)c(=O)n3C)cc1 | 2% | -19% | -13% | -4% | -1% | 8%
CN1CCN(Cc2nc3c(c(=O)n(C)c(=O)n3C)n2CCCc2ccccc2)CC1 | 5.6µM* | -7% | -1% | -2% | -2% | -24%
CCn1cc(C=C2C(=O)c3ccccc3C2=O)c2ccccc21 | 2% | u | -21% | 6% | 19% | 0%
COc1ccc(CCN2C(=O)CC(NNc3ccc([N+](=O)[O-])cc3)C2=O)cc1OC (stereo not given) | 10µM* | 11µM* | u | -7% | u | x
N#C/C(=C\c1ccc(-c2cccc([N+](=O)[O-])c2)o1)c1nnc(N2CCOCC2)n1-c1ccccc1 | 7.9µM* | u | -2% | 5% | -3% | x
COc1ccc(OC)c(S(=O)(=O)N2CCN(c3c(C)cccc3C)CC2)c1 | 14µM* | u | -22% | -4% | -7% | -5%
Cc1cc(C)n(-c2nc3ccccc3nc2Nc2ccc3c(c2)OCO3)n1 | 7% | -8% | u | u | -7% | -11%
O=c1oc2cc(O)ccc2s1 | -3% | u | -26% | u | -4% | u
O=c1[nH]n2c(=O)c3c([nH]c2c1N=Nc1cccc(Cl)c1)CCC3 | u | -1% | 1% | 2% | -4% | 7.1µM*
SMILES | ALDH1A1 block | Tau fibril ThT | Tau fluor cs | Tau fibril FP | JMJD2E inh | HPGD block
O=C(c1cn(-c2ccccc2)nc1-c1ccc(Br)cc1)N1CCOCC1 | -2% | 2% | -6% | -3% | -6% | -6%
O=C(CCN1CCOCC1)N/N=C/c1cc(Br)cc(Br)c1O | -1% | u | -18% | -1% | 28µM* | x
O=C1CSC2(C(=O)N3CCCc4cccc2c43)N1c1cccc(C(F)(F)F)c1 (stereo not given) | u | 0% | -7% | -3% | -4% | -4%
CCCNC(=O)NC(=O)CSc1nc2cc(C(=O)OC)ccc2c(=O)n1-c1ccccc1 | -8% | -3% | -6% | -1% | -1% | -27%
COc1ccc(C2CC(=O)N3CN(c4ccc(C)c(Cl)c4)CSC3=C2C#N)cc1 (stereo not given) | 3.2µM* | 32µM* | -17% | u | u | u
O=C(COC(=O)c1cc(-c2ccccn2)nc2ccccc12)Nc1ncc(C(F)(F)F)cc1Cl | x | 11% | 5% | -4% | 6% | x
CC(=O)Nc1ccc(-c2csc(N/N=C(/C)c3ccccc3)n2)cc1 | x | x | 11µM*[quencher] | u | u | x
CCOC(=O)c1ccc(NC(=S)NC(=O)COc2ccccc2)cc1 | 22µM* | u | -17% | -6% | 6% | u
CC(C)OCCCN1CN(S(=O)(=O)c2ccc(Cl)cc2)c2nc3ccccc3nc21 | 28µM* | -4% | -8% | -1% | u | -9%
CC(C)(C)OC(=O)[C@H](Cc1ccccc1)NC(=O)c1nc[nH]c1C(=O)N[C@@H](Cc1ccccc1)C(=O)OC(C)(C)C | x | -6% | -19% | u | -6% | x
CCN(CC)c1ccc(/C=C(\C#N)C(=O)c2ccc(Br)cc2)cc1 | 11µM* | u | u | -9% | -1% | -12%
CC(=O)Nc1cccc(-c2nc3ccccc3s2)c1 | -7% | 0% | -16% | -15% | u | x
CCOc1ccc(NC(=O)CC2C(=O)N(c3ccccc3)C(=O)N2C2CCCCC2)cc1 (stereo not given) | x | 0% | -20% | -4% | x | x
CCOC(=O)c1c(NC(=O)COC(=O)c2cc(OC)c(OC)cc2[N+](=O)[O-])sc(C)c1C | -5% | -3% | -5% | 7% | 11% | -1%
CC(=O)OC1CC(OC(C)=O)[C@]2(C)C(CC(=O)[C@]3(C)C2CC[C@@]2(C)C(c4ccoc4)OC(=O)C4O[C@@]423)C1(C)C (stereo not given in full) | 1% | 25µM* | -21% | 32µM* | 0% | -1%
